Source: PubChem BioAssay (NCATS)
Values joined by “and” are separate entries in the source; they are usually repeats but may differ in a detail not shown here. Equal values may be shown once. Records with an inconclusive call do not appear. Active and inactive are the calls of the source. Unless noted, the call rests on the fitted dose curve; in most records, active means well fitted curve in the direction sought with a large enough effect; inconclusive means small, poorly fitted or top-dose-only effect, or another doubt; inactive means no such curve, though single readings can be large; an effect the other way counts as inactive or inconclusive.

Legend:
[1] = target: Cellular tumor antigen p53 (Homo sapiens) (UniProt P04637); experiment: Primary qHTS for small molecule compounds that upregulate eGFP-tagged delta133p53alpha (in N-terminal) cells. (AID 2060322); conditions: NCI-H358 eGFP-delta133p53alpha fluorescence, 24 h; activation: hits give high values; further: nearly all actives have a fitted effect of over 75% in size; further: potency means the concentration at half of the fitted maximal effect;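 on activation: series mostly up to about 56 µM; 0% = DMSO vehicle and 100% = reference activator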
Outline: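 NCI-H358 cells pre-induced 24 h with 10 ng/ml doxycycline to express N-terminal eGFP-delta133p53alpha, then dosed 24 h at 37C without doxycycline; fixed, Hoechst-stained, GFP intensity by laser scanning cytometry, normalized to DMSO (0%) and 57.5 uM 5-azacytidine (100%).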

[2] = target: Aldehyde dehydrogenase, mitochondrial (Homo sapiens) (UniProt P05091); experiment: qHTS for Inhibitors of the Aldehyde Dehydrogenase Family (ALDH2) Confirmatory screens (AID 2061303; active means well fitted inhibition curve with a large enough effect; title and protocol of this record describe different tests; further: nearly all actives have a fitted effect of over 45% in size; further: potency means the concentration at half of the fitted maximal effect)
[3] = qHTS for Inhibitors of the Aldehyde Dehydrogenase Family (ALDH1A2, ALDH1A3, ALDH2, ALDH3A1) (AID 2061307); further: nearly all actives have a fitted effect of over 50% in size
[4] = target: Aldehyde dehydrogenase, mitochondrial (Homo sapiens) (UniProt P05091); experiment: qHTS for Inhibitors of the Aldehyde Dehydrogenase Family (ALDH2) Primary screen (AID 2061308);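 further: plate controls were vehicle for no effect and reference inhibitor for full effect; nearly all actives have a fitted effect of over 55% in size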
[5] = target: Retinaldehyde dehydrogenase 3 (Homo sapiens) (UniProt P47895); experiment: qHTS for Inhibitors of the Aldehyde Dehydrogenase Family (ALDH1A3) Confirmatory screens (AID 2061311); further: nearly all actives have a fitted effect of over 60% in size; further: potency means the concentration at half of the fitted maximal effect
[6] = target: Retinaldehyde dehydrogenase 3 (Homo sapiens) (UniProt P47895); experiment: qHTS for Inhibitors of the Aldehyde Dehydrogenase Family (ALDH1A3) Primary screen (AID 2061315); further: potency means the concentration at half of the fitted maximal effect
[7] = target: Aldehyde dehydrogenase 1A1 (Homo sapiens) (UniProt P00352); experiment: qHTS for Inhibitors of the Aldehyde Dehydrogenase Family (ALDH1A1) Confirmatory screens (AID 2061316); further: nearly all actives have a fitted effect of over 65% in size; further: potency means the concentration at half of the fitted maximal effect
[8] = target: Retinal dehydrogenase 2 (Homo sapiens) (UniProt O94788); experiment: qHTS for Inhibitors of the Aldehyde Dehydrogenase Family (ALDH1A2) Confirmation screens (AID 2061314); further: nearly all actives have a fitted effect of over 65% in size; further: potency means the concentration at half of the fitted maximal effect
[9] = BET inhibitor-based combinations targeting novel dependencies in MECOM-rearranged (r) AML: SET-2 cell line (AID 2202231); conditions: SET-2 AML cells viability, CellTiter-Glo luminescence, 48 h; viability: hits give low values, concentration not given here; further: potency means the concentration at half of the fitted maximal effect; nearly all actives have a fitted effect of over 35% in size
Outline: (§1)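 Cells were plated at 500 per well and exposed to an 11-point dose series of each drug for 48 hr. Viability was measured by CellTiter-Glo luminescence, normalized to DMSO and empty-well controls, and summarized as AUC and per-cell-line Z-AUC.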

[10] = BET inhibitor-based combinations targeting novel dependencies in MECOM-rearranged (r) AML: OCI-AML3 cell line (AID 2202232); conditions: Potency: OCI-AML3 viability; further: potency means the concentration at half of the fitted maximal effect; nearly all actives have a fitted effect of over 35% in size
Outline: as §1

[11] = BET inhibitor-based combinations targeting novel dependencies in MECOM-rearranged (r) AML: MV-4-11 cell line (AID 2202233); further: potency means the concentration at half of the fitted maximal effect; nearly all actives have a fitted effect of over 45% in size
Outline: (§2)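 Activity is given as area under the curve and as Z-AUC, mean-centred within each cell line. It comes from 11-point dose curves normalized to DMSO and empty wells. CellTiter-Glo luminescence was read after 48 hr drug exposure of 500 cells/well.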

[12] = BET inhibitor-based combinations targeting novel dependencies in MECOM-rearranged (r) AML: HNT-34 cell line (AID 2202234); further: potency means the concentration at half of the fitted maximal effect; nearly all actives have a fitted effect of over 35% in size
Outline: as §2

[13] = BET inhibitor-based combinations targeting novel dependencies in MECOM-rearranged (r) AML: UCSD-AML1 cell line (AID 2202235); further: potency means the concentration at half of the fitted maximal effect; nearly all actives have a fitted effect of over 40% in size
Outline: as §2

[14] = BET inhibitor-based combinations targeting novel dependencies in MECOM-rearranged (r) AML: AML-191 cell line (AID 2202236; further: potency means the concentration at half of the fitted maximal effect; nearly all actives have a fitted effect of over 35% in size)
Outline: as §1

[15] = BET inhibitor-based combinations targeting novel dependencies in MECOM-rearranged (r) AML: AML-194 cell line (AID 2202237; further: potency means the concentration at half of the fitted maximal effect; nearly all actives have a fitted effect of over 40% in size)
Outline: as §1

[16] = target: Retinaldehyde dehydrogenase 3 (Homo sapiens) (UniProt P47895); experiment: qHTS for Inhibitors of the Aldehyde Dehydrogenase Family (ALDH1A3) Validation screen (AID 2061312); further: nearly all actives have a fitted effect of over 45% in size; further: potency means the concentration at half of the fitted maximal effect

Chain of Cellular tumor antigen p53 (Homo sapiens) (P04637 whole entry, looked up): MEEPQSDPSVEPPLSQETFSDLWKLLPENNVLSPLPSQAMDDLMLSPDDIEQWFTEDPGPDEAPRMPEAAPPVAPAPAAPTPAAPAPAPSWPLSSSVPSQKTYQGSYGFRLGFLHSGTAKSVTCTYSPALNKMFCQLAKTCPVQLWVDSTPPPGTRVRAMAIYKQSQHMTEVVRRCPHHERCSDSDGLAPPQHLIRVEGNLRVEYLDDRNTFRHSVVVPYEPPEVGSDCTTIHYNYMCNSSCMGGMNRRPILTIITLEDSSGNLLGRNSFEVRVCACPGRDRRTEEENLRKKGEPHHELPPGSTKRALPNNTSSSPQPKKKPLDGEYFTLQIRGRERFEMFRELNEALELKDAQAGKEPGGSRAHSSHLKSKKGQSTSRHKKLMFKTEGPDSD

CNC(=O)Nc1ccc(OC)c(NC(=O)NC(=O)c2cc(F)c(F)cc2Cl)c1
active: Potency [6] 28.2 µM
inactive: activation [1] -5.67% | Potency [2] | Potency [3] | Potency [4] | Potency [5] | Potency [7]

CC1(COc2ccc3c(c2)ncn3-c2ccc3cccc(N4CCC(N)CC4)c3n2)COC1
inactive: Potency [2] | Potency [3] | Potency [4] | Potency [6] | Potency [7]
active: Potency [1] 21.3 µM | Potency [8] 14.2 µM | Potency [9] 13.2 µM | Potency [10] 7.42 µM | Potency [11] 0.0332 µM | Potency [12] 5.9 µM | Potency [13] 4.17 µM | Potency [14] 2.09 µM | Potency [15] 2.35 µM

CC(=O)N(O)CCCCCN1C(=O)CCC1=O
inactive: activation [1] -6.25% | Potency [2] | Potency [3] | Potency [4] | Potency [5] | Potency [6] | Potency [7]

Cc1nnc(-c2sc(NC(=O)[C@H](C(C)C)n3c(=O)[nH]c4ccccc4c3=O)nc2C)o1
inactive: activation [1] -7.64% | Potency [2] | Potency [3] | Potency [5] | Potency [8] | Potency [6] | Potency [7]

CN(C)c1ccc(C2O[C@@H](c3ccccc3)C[C@H](c3ccccc3)O2)cc1 (stereo partly drawn)
inactive: activation [1] -3.34%
active: Potency [2] 3.55 µM | Potency [3] 3.57 µM | Potency [5] 3.55 µM | Potency [16] 44.7 µM | Potency [8] 10 µM | Potency [7] 10 µM

CCCN1CCC=C(c2cc(-c3ccc(C)cc3)no2)C1
inactive: activation [1] 2.86% | Potency [2] | Potency [3] | Potency [6] | Potency [7]
active: Potency [16] 25.1 µM

COc1cc(/C=C/C(=O)OCC2OC(OC3(CO)OC(CO)C(O)C3O)C(O)C(O)C2O)ccc1O (stereo not drawn)
inactive: activation [1] 10.7% | Potency [2] | Potency [3] | Potency [4] | Potency [7]

CN(C)C(=O)Nc1cccc(-c2ccc(N(C)C)cc2)c1
inactive: activation [1] -14.8% | Potency [2] | Potency [3] | Potency [4] | Potency [7]

CCCN(CCN1CCN(c2ccccc2OC)CC1)C1CCc2ncsc2C1 (stereo not drawn)
inactive: activation [1] -3.57% | Potency [2] | Potency [3] | Potency [5] | Potency [8] | Potency [7]

COc1cc(Nc2ncc(F)c(Nc3ccc4c(n3)NC(=O)C(C)(C)O4)n2)cc(OC)c1OC
active: Potency [10] 9.34 µM | Potency [11] 0.148 µM | Potency [12] 1.18 µM | Potency [13] 1.48 µM | Potency [14] 5.9 µM | Potency [15] 7.42 µM
inactive: activation [1] 7.29% | Potency [2] | Potency [3] | Potency [4]

COc1ccc(-c2cc3onc(-c4ccncc4)c3c(=O)n2C)cc1
inactive: activation [1] -6.68% | Potency [2] | Potency [3] | Potency [6] | Potency [7]

COc1cccc2cc(-c3nc(C4CCC(C(=O)O)CC4)n4ncnc(N)c34)[nH]c12 (stereo not drawn)
active: Potency [3] 3.57 µM | Potency [9] 2.95 µM | Potency [10] 1.66 µM | Potency [12] 0.833 µM
inactive: activation [1] 12.5% and 16.7% | Potency [2] | Potency [4] | Potency [6]

CCCCNC(=O)[C@@H]1Cc2ccccc2N1C(=O)[C@@H](N)CC
inactive: activation [1] -9.55% | Potency [2] | Potency [3] | Potency [5] | Potency [8] | Potency [6] | Potency [7]

COc1ccc2c(c1O)OC[C@H]1c3ccc(O)cc3O[C@@H]21
inactive: activation [1] -14.5% | Potency [2] | Potency [4]
active: Potency [5] 22.5 µM

C[C@@H]1CN(Cc2ncccn2)C[C@H]1c1nc2c(cnn2C2CCOCC2)c(=O)[nH]1
inactive: activation [1] 0.955% | Potency [2] | Potency [3] | Potency [5] | Potency [16] | Potency [8] | Potency [6]

CC(C)(C)Nc1nc(Nc2ccc(C(N)=O)cc2)cc(N)c1C#N
inactive: activation [1] 11% | Potency [4] | Potency [16] | Potency [6]
active: Potency [2] 7.08 µM | Potency [5] 15.8 µM | Potency [8] 3.57 µM | Potency [7] 14.2 µM

CCOC(=O)c1cccc(CNc2ccc(N(C)C(=O)Nc3ccccc3)cc2)c1
inactive: activation [1] -12.9% | Potency [2] | Potency [3] | Potency [5] | Potency [8] | Potency [7]

CC[C@H](CO)Nc1nc(NCc2ccc(-c3ccccn3)cc2)c2ncn(C(C)C)c2n1
active: Potency [1] 0.536 µM
inactive: Potency [2] | Potency [3] | Potency [6] | Potency [7]

CC(C)C[C@H](NC(=O)[C@@H](NC(=O)c1cccc(-c2ccccc2)n1)[C@@H](C)O)B(O)O
active: Potency [1] 385 nM and 16.9 µM | Potency [16] 10 µM | Potency [9] 0.0723 µM | Potency [10] 0.0407 µM | Potency [11] 0.0512 µM | Potency [12] 0.0645 µM | Potency [13] 0.0723 µM | Potency [14] 0.0811 µM | Potency [15] 0.091 µM
inactive: Potency [2] | Potency [3] | Potency [5] | Potency [8] | Potency [6] | Potency [7]

CN(C)C(=O)Nc1cc(-c2ccccc2)ccc1N(C)C
inactive: activation [1] -13.7% | Potency [2] | Potency [3]
active: Potency [6] 28.2 µM

Cc1csc2c(N[C@@H](C)CN3CCN(S(=O)(=O)c4ccc(Cl)c(Cl)c4)CC3)ncnc12
inactive: activation [1] -2.86% | Potency [6]
active: Potency [2] 12.6 µM | Potency [3] 708 nM and 224 nM | Potency [7] 8.96 µM
